Only some compounds are listed: those with a hit (about 3.8% of all), similar ones and a draw of the others.
SUMO Mot1 rescue: blocks SUMOylation pathway, rescuing yeast Mot1-301 growth; AID 2716; S. cerevisiae Mot1-301 growth rescue, ATP luminescence, 38.5C; percent above DMSO median, 100 means doubled; 320,000 tested, 1% active; growth rescue, % at 18.8 µM;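 active = every valid replicate shows activation above 250% relative to neutral control wells; inactive = the rest, any valid replicate at or below 250%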;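 also: OY570 slx delta 5 strain wells were the positive control but not used for scaling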
CR mimetic SO: caloric restriction mimetics inhibiting age-related superoxide in yeast | S. cerevisiae aged cells, superoxide DHE fluorescence; stronger effect = lower value | superoxide response (% of plate mean), % at 10 µM | 330,000 tested, 0.18% active;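 active = superoxide response under a set limit, about three screen SD below normal, cut at about 65% in these data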;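 also: yeast aged for seven days with compound at 30 °C before DHE staining; 100% = average MFI of all compound-treated wells on the plate with controls excluded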
MPTP inh: blocks calcium-induced mitochondrial swelling; 360,000 tested, 1.4% active; inhibition, % at 10 µM; isolated mouse mitochondria, Ca2+ swelling absorbance, 30 min; AID 602449;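 active = inhibition of 50% or more, scaled per plate between neutral and stimulator controls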;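 also: 0% = DMSO wells given calcium and 100% = 1 mM EGTA wells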
H9c2 protect: myocardial damage modulation in H9c2 cells; AID 588492; H9c2 cardiomyocytes, H2O2 injury protection, ATPLite, 2 h; 360,000 tested, 0.63% active; protection from H2O2 cell death, % at 20 µM;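 active = compounds giving at least 50% protection of heart cells from peroxide-induced death in the single-dose screen, raw or plate-pattern-corrected value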;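 also: 0% = DMSO wells with peroxide and 100% = DMSO wells without peroxide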
FAS TE block: blocks the thioesterase domain of human fatty acid synthase; P49327; recombinant FAS-TE, OMFH fluorogenic substrate, fluorescence endpoint; inhibition, % at 15 µM; 360,000 tested, 0.67% active; AID 602261;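 active = compounds whose normalised, plate-corrected inhibition of enzyme fluorescence in the single-dose primary screen is 50% or more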;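 also: 0% = DMSO with enzyme and 100% = substrate without enzyme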
Target sequence (P49327 whole entry, looked up, the tested form may be a part): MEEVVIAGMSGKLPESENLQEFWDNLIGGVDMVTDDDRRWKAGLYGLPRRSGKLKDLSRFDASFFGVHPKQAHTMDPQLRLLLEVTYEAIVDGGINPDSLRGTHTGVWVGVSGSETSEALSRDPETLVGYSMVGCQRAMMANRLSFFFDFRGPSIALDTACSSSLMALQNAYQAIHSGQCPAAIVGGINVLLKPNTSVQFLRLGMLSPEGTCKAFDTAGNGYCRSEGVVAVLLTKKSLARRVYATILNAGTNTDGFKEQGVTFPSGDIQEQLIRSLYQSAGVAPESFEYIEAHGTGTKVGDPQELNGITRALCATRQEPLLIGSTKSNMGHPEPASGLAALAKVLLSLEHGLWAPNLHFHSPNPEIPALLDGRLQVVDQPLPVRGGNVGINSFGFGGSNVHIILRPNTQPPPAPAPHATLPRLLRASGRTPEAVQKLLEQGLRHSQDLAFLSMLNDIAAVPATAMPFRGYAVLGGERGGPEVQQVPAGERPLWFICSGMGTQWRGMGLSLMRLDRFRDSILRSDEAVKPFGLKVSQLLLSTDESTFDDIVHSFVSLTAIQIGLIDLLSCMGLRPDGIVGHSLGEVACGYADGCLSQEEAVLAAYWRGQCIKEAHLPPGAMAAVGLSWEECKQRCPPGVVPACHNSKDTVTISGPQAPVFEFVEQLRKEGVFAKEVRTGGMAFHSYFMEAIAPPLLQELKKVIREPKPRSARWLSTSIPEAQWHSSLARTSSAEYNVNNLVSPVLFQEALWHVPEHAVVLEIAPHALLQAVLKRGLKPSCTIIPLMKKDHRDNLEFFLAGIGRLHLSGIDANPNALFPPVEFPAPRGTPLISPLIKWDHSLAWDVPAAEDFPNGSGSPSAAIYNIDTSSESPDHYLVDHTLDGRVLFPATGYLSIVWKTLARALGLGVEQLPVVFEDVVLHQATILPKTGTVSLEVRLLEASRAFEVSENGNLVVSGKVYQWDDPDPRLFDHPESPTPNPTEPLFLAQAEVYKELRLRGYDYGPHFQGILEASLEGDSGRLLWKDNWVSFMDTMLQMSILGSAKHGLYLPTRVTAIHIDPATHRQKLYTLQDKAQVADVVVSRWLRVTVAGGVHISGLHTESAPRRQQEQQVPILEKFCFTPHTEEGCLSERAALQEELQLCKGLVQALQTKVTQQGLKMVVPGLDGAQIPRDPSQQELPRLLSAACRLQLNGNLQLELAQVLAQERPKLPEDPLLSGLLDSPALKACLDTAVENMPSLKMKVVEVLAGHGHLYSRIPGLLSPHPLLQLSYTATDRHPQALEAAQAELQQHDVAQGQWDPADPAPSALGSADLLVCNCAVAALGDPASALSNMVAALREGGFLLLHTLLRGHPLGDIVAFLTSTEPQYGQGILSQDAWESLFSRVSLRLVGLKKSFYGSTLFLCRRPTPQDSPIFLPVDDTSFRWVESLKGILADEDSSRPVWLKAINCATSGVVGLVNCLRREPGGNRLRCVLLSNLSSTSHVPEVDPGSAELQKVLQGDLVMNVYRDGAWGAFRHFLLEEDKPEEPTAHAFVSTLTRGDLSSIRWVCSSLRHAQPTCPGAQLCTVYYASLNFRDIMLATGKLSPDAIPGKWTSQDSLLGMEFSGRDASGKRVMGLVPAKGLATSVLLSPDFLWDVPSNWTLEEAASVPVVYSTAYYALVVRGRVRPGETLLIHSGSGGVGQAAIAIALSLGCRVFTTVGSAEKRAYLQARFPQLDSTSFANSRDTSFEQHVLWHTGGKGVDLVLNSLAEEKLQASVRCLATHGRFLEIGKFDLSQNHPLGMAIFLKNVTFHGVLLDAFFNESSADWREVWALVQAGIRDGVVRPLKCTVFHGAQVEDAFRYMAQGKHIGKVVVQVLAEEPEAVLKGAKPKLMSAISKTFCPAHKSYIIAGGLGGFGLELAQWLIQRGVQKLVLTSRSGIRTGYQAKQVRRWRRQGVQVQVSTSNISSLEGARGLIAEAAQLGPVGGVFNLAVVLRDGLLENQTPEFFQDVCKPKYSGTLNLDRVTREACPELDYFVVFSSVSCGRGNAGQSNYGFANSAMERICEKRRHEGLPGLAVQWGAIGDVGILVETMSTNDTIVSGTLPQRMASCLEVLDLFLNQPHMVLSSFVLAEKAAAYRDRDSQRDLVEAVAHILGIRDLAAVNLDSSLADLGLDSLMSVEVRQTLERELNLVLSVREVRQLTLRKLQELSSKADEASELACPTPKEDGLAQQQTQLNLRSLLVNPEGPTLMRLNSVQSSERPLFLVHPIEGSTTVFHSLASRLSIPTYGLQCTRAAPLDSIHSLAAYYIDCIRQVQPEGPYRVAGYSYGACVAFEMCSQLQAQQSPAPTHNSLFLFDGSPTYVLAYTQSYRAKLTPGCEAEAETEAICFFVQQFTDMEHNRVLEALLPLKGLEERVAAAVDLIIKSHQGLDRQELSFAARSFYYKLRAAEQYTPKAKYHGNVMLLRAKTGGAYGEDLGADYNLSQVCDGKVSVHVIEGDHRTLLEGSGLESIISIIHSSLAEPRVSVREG
aDG glyco act: alpha-DG glycosylation activation; Pro5-aDG cells, alpha-DG glycosylation AlphaScreen (IIH6); 0% Pro5, 100% B10-LARGE cell signal; activation, % at 10 µM; 360,000 tested, 0.22% active;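 active = activation of at least 8% versus controls, or a plate z-score of at least 8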;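 also: Pro5 are CHO cells carrying HIG-tagged alpha-DG that lacks glycosylation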
* = called active by the depositor.

O=C(CSc1nc2ccccc2c(=O)[nH]1)N1CCCCCC1 was read as SUMO Mot1 rescue 9, CR mimetic SO 101, MPTP inh -1, H9c2 protect 51*, FAS TE block -7 and aDG glyco act 0.
For CC(=O)NC(CCc1ccc(Cl)c(Cl)c1)c1cccc(O)c(=O)c1 (stereo not given) the results were MPTP inh 0, H9c2 protect 61*, FAS TE block 2 and aDG glyco act 2.
O=C(CCc1nc2ccccc2c(=O)[nH]1)OCC(=O)N1CCc2ccccc21 was read as SUMO Mot1 rescue 7, CR mimetic SO 100, MPTP inh -1, H9c2 protect 57*, FAS TE block -3 and aDG glyco act 0.
`CCOC(=O)c1cc(CC)sc1NC(=O)c1ccc([N+](=O)[O-])c(N2CCOCC2)c1` gave SUMO Mot1 rescue 371*, CR mimetic SO 104, MPTP inh 10, H9c2 protect -14, FAS TE block -6 and aDG glyco act 0.
Screening Cn1cc([C@]2(O)C(=O)Nc3ccc(OC(F)(F)F)cc32)c2ccccc21 returned MPTP inh 8 and aDG glyco act 0.
`CC(Oc1ccc2cc(-c3ccccc3)c(=O)oc2c1)C(=O)NCC1CCC(C(=O)O)CC1` (stereo not given) gave SUMO Mot1 rescue 743*, CR mimetic SO 128, MPTP inh 0, H9c2 protect -4, FAS TE block -5 and aDG glyco act 0.
`NC(=O)C1CCN(CC(=O)Nc2cc(Cl)ccc2Oc2ccccc2)CC1` gave SUMO Mot1 rescue 321*, CR mimetic SO 97, MPTP inh 1, H9c2 protect -3, FAS TE block 2 and aDG glyco act 0.
CCOC(=O)c1cc(C#N)c(SCC(=O)c2cc(C#N)c(SC)nc2C)[nH]c1=O was read as SUMO Mot1 rescue -9, CR mimetic SO 90, MPTP inh 3, H9c2 protect 76*, FAS TE block 3 and aDG glyco act 0.
For Cc1cn(C2CCCO2)c(=O)nc1N (stereo not given) the results were MPTP inh -1, H9c2 protect 7, FAS TE block -2 and aDG glyco act 0.
C/C(=N\NC(=S)Nc1c(C)cccc1C)c1cc2ccccc2o1 was read as SUMO Mot1 rescue 322*, CR mimetic SO 116, MPTP inh 3, H9c2 protect -6, FAS TE block 5 and aDG glyco act 0.
CCn1cc(C(=O)Nc2cccc(NC(C)=O)c2)c2cc(OC)c(OC)cc2c1=O was read as SUMO Mot1 rescue 0, CR mimetic SO 102, MPTP inh 0, H9c2 protect 55*, FAS TE block 1 and aDG glyco act 0.
Screening CC1CN(S(=O)(=O)c2ccc(C(=O)Nc3nnc(-c4ccc5c(c4)CCCC5)o3)cc2)CC(C)O1 (stereo not given) returned SUMO Mot1 rescue 10, CR mimetic SO 102, MPTP inh -16, H9c2 protect 62*, FAS TE block 4 and aDG glyco act 0.
`C=CCn1cnc2c(c1=O)c1nc3ccccc3nc1n2/N=C/c1cccc(OC)c1` gave MPTP inh -2, H9c2 protect 11, FAS TE block -7 and aDG glyco act 0.
`Cc1sc2nc(CSCC(=O)Nc3cc(F)ccc3F)[nH]c(=O)c2c1C` gave SUMO Mot1 rescue 109, CR mimetic SO 85, MPTP inh 1, H9c2 protect -5, FAS TE block -2 and aDG glyco act 0.
For CCOC(=O)c1c(-c2ccccc2)nnn1-c1nc(OCC)nc(N2CCCCC2)n1 the results were SUMO Mot1 rescue 6, CR mimetic SO 101, MPTP inh 0, H9c2 protect 70*, FAS TE block 22 and aDG glyco act 0.
CC(/C=C1\SC(=S)N(NC(=O)c2ccc(C)cc2)C1=O)=C\c1ccccc1 was read as SUMO Mot1 rescue 15, CR mimetic SO 107, MPTP inh 0, H9c2 protect -5, FAS TE block 18 and aDG glyco act 0.
`O=C(Nc1ccccc1)c1cccc2c(-c3cccnc3)coc12` gave MPTP inh 3, H9c2 protect 63*, FAS TE block 6 and aDG glyco act 0.
Screening CCN1C(=O)c2cccc3cccc1c23 returned SUMO Mot1 rescue -1, CR mimetic SO 109, MPTP inh 1, H9c2 protect -5, FAS TE block 4 and aDG glyco act 0.
